Structures are written as SMILES. Screen size: about 16,000 compounds; about 80 (0.5%) were called active. This excerpt belongs to a sample that is enriched for actives. Unmarked numbers belong to inactive results. No stated cut-off is given here; in the data, active means activation above about 15%; inactive means the rest.

For the test, the target named is Galanin receptor type 2 (Rattus norvegicus) (UniProt O08726). Briefly: agonists of rat galanin receptor 2 (GALR2) (AID 833). The conditions noted are these: cell-based GALR2 agonist screen; at 10 µM; hits give high values.
Galanin receptor type 2 (Rattus norvegicus), sequence (O08726 whole entry, looked up): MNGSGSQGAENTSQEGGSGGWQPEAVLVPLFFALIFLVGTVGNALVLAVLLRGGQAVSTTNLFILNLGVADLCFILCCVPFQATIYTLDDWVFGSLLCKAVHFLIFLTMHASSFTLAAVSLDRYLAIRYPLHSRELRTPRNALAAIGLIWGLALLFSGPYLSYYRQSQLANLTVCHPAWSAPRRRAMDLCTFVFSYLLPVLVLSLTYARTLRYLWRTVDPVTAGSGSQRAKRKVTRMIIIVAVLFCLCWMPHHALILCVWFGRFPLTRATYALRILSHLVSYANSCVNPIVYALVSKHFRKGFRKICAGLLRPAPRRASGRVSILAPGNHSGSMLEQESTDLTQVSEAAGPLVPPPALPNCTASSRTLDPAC
With `O=C(O)c1ccccc1N/C=C/[N+](=O)[O-]`, the activation was -3.26%. Consider `N/C(=N\S(=O)(=O)c1ccc(Cl)cc1)N1CCOCC1`, for which the activation was -1.28%. As to `S=C1NCN(CCCn2ccnc2)CN1`, the activation was -6.28%.

For the compound `COc1cc(CCN=Cc2ccccc2O)c([N+](=O)[O-])cc1OC`, the activation was -0.09%. For `c1ccc2c(c1)NC(C1Nc3ccccc3O1)O2` (stereo unspecified), the activation was -4.99%.

`O=C(Nc1ccc(C(F)(F)F)cn1)c1ccc(Oc2cc(Cl)cc(Cl)c2)o1`: the activation is -5.62%. The same measure for `Cc1cc(C)nc(NC(=S)c2ccc(NC(=O)/C=C/C(=O)O)cc2)n1`: -5.82%; for `Cc1cc(CNC(=O)c2cc(C)n(C)n2)no1`: 4.72%; for `CSc1sc(C(=O)NC2CC2)c(-c2ccc(Cl)cc2)c1C#N`: -8.05%.

For the compound `N#C/C(=C\c1cccs1)C(=O)NCCc1c[nH]c2ccccc12`, the activation is -5.34%.

`CN(NS(=O)(=O)c1ccc(C(F)(F)F)cc1)c1cnn(C)c(=O)c1Cl`: the activation was -5.39%.

Take `CC1CC(NC(=O)/C(C#N)=C/c2ccc[nH]2)CC(C)(C)C1` (stereo unspecified): the activation is -10.3%.

For the compound `O=C(CN1C(=O)/C(=C/c2ccccc2Cl)N=C1c1ccccc1)c1ccccc1`, the activation is 15.2% (active). With `CO/N=C1\C(=O)N(C)c2ccccc21`, the activation is -3.65%. As to `O=C(NCc1cccnc1)Nc1cccc(NC(=O)NCc2cccnc2)c1F`, the activation is -10%.

As to `COc1cccc(OCc2ccccc2)c1C#N`, the activation is -5.84%. As for `CCOC(=O)c1c(NS(=O)(=O)c2cccc3nsnc23)sc(C)c1C`, the activation was -6.04%.

As to `COC(=O)c1sccc1NC(=S)Nc1ccc(C)cc1`, the activation is -4.74%. In the case of `O=S(=O)(Cc1nnc(-c2cc(Cl)cc(Cl)c2)o1)c1ccc(Cl)cc1`, the activation was -1.76%. For the compound `Cn1nnnc1SCC(=O)Nc1ccc(OC(F)(F)F)cc1`, the activation was -4.06%. Turning to `O=C(Cn1nnc(N2CCOCC2)n1)N/N=C/c1ccc(-c2cccc([N+](=O)[O-])c2)o1`, the activation was -7.32%. The same measure for `N#CC(c1cc2ccccc2cn1)c1ccc2c(c1[N+](=O)[O-])C(=O)c1ccccc1C2=O` (stereo unspecified): -8.33%.

For the compound `CN(C)/C=C/C(=O)c1cc(C(C)(C)C)cc(C(C)(C)C)c1O`, the activation was -4.8%. The same measure for `COC(=O)c1noc(C)c1-c1ccnn1C(=O)c1ccc(Cl)cc1`: -1.59%; for `CCOC(=O)c1cc(Sc2ccccc2N)cc(C(=O)OCC)n1`: -3.83%; for `O=C1C=C(SCC(=O)c2ccccc2)SC(c2ccc(Cl)cc2)C1` (stereo unspecified): 6.17%. As to `CNC(=S)NNC(=O)c1cc(C)on1`, the activation is -5.05%. Take `CC(C)(C)c1ccc(C(=O)CC(N)=O)cc1`: the activation was -7.09%. As to `CCOc1c(N2CCCCC2)c(=O)c1=O`, the activation was 24.1% (active). On to `O=C(Nc1cccnc1Oc1ncnc2cc(Cl)ccc12)c1ccc(F)cc1`, for which the activation is -3.54%. As for `Fc1ccc(Oc2nc(Oc3ccc(F)cc3)nc(N3CCSCC3)n2)cc1`, the activation is -8.25%.

As to `COC(=O)c1c(C(=O)OC)c2n(c1C)CCS2`, the activation is -6.88%. `Cc1nc(-c2cccnc2)nc(N2CCCN(Cc3ccc(F)cc3)CC2)c1Cl`: the activation is -9.09%. As to `O=C(NCCO)NCCSc1ccc(F)cc1`, the activation is -4.7%. Regarding `NNC(=O)CC1C(=O)NCCN1Cc1c(Cl)cccc1Cl` (stereo unspecified), the activation is -5.38%. Regarding `O=S(=O)(Oc1ccc(Cl)c(Cl)c1)c1c(Cl)sc(Cl)c1Br`, the activation was -7.23%. On to `O=[N+]([O-])c1ccc(N2CCOCC2)cc1`, for which the activation is -0.7%. For `Cc1noc(C)c1C(=O)Oc1cccc2cccnc12`, the activation is 3.32%. `COC(=O)c1sc(S(C)=O)c(-c2ccon2)c1C` (stereo unspecified): the activation was -6.07%. Take `O=C(Oc1ccc(Cl)cc1)c1snnc1-c1ccccc1`: the activation is -5.24%. For the compound `CCN=C(NCC)Nc1ccc(Cl)cc1`, the activation is -7.95%.

As to `CN(C)c1cccc2c1c(NC(=O)Nc1ccc(OCc3ccccc3)cc1)nn2C`, the activation is -3.92%.

In the case of `O=C(Nc1ccc2c(c1)OCCO2)c1cnccn1`, the activation was 6.11%. Consider `COc1cc(C=C(C#N)C#N)cc(OC(C)=O)c1OC(C)=O`, for which the activation is -8.12%. As to `O=S(=O)(Oc1ccc(C2SCCS2)cc1)c1ccc(Br)cc1`, the activation was -1.98%. `Cc1csc(/N=C/N(C)C)c1C#N`: the activation is -4.03%. To `Cc1ccc(S(=O)(=O)NNC(=O)c2ccccc2N)cc1` belongs -6.6%; to `CCOC(=O)c1ccc(NC)c(N)c1`, -7.18%; to `O=C(O)CC1(CC(=O)Nc2ccc(N3CCCCC3)cc2)CCCCC1`, -3.41%.

For `COc1ccc(NC(=S)Nc2ccc(F)cc2F)c([N+](=O)[O-])c1`, the activation was -8.62%. For the compound `CC(C)[C@H]1COC(c2cccc(C3=N[C@@H](C(C)C)CO3)n2)=N1`, the activation was -5.78%. Take `NNC(=O)c1csc(COc2ccc(C3SCCS3)cc2)n1`: the activation was -7.31%. For `CCOC(=O)/C=C(/Nc1ccccc1SC)c1ccccc1`, the activation is -8.09%. As to `Cc1cc(CNCC(O)C(F)(F)F)no1` (stereo unspecified), the activation is -7.81%. For `N/C(CC(=O)Nc1ccc(F)c(Cl)c1)=N\O`, the activation was -6.66%. The same measure for `O=S(=O)(c1ccc(Cl)c(Cl)c1)N1CCc2c([nH]c3ccccc23)C1C(F)(F)F` (stereo unspecified): -11.8%. To `Cc1cc(C2=CSC3=NCCN23)ccc1Cl` belongs -7.84%. Turning to `COc1ccc(OC)c(CNC(=O)Cc2cccs2)c1`, the activation is -4.76%.

For `CCOC(=O)CN1C(=O)/C(=C\c2ccc(C)o2)N=C1c1ccccc1`, the activation was -8.17%.

For `Cc1[nH]c2ccccc2c1Sc1ccc(Cl)cc1`, the activation is -8.87%. As to `CCOC(=O)Cc1nnc(-c2ccc(Cl)cc2)o1`, the activation is -7.97%.

In the case of `O=[N+]([O-])c1ccc(-c2nnnn2Cc2c(Cl)cccc2Cl)cc1`, the activation was -2.65%. Consider `FC(F)(F)c1csc(N/N=C/c2ccccc2Cl)n1`, for which the activation is -13.1%. Take `COc1ccc(C2CC(c3cccs3)=Nc3ccccc3S2)c(Cl)c1OC` (stereo unspecified): the activation is -10.3%.

Turning to `Cc1cc(S(=O)(=O)Oc2ccc(OCc3ccccc3)cc2)c(C)cc1Cl`, the activation is -2.88%. In the case of `O=C(CSc1c(F)c(F)c(C(=O)O)c(F)c1F)Nc1cccc(C(F)(F)F)c1`, the activation is -5.69%.

(Values after PubChem BioAssay AID833 (The Scripps Research Institute Molecular Screening Center, 2007).)
